Growth data for 38 molecules are collected here from PubChem BioAssay (NCI).

About 83,000 compounds went through this panel and 20% of them were active in at least one assay; those are over-represented in the sample as a whole.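 96-well plates, one dose, 48 hours. Percent growth reported; active if below 10.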 Activity calls are given as the source filed them.

In the first assay the test system is HS 578T breast. Nature of the assay: NCI-60 one-dose screen, 48 h (100 = growth as untreated, 0 = no growth, -100 = all killed). The settings on record: 10 µM unless noted.
Consider `CC[n+]1ccc2c(c1)C(=O)c1nccc3c1c-2nc1ccccc13`, for which the growth is -21.8% (active).

`COc1ccc(-c2csc(NC(=O)CN3CCN(c4cc5c(cc4F)c(=O)c(C(=O)O)cn5C4CC4)CC3)n2)cc1`: the growth is 16.5% (inactive).

For the molecule `O=C1c2cc3c(cc2-c2c1c1cc(F)c(F)cc1c(=O)n2C[C@H](O)CO)OCO3`, the growth was 42.1% (inactive).

Consider `Cn1c2ccccc2c2c3c(c4c5ccccc5n(CCCCCC#N)c4c21)C(=O)N(O)C3=O`, for which the growth is 13% (inactive).

As to `CCOC(=O)c1c2c(n3ccc(NC(=O)CCN4CCOCC4)cc13)C(=O)c1ncccc1C2=O`, the growth is 52% (inactive).

As to `Oc1ccccc1N=Cc1c(O)ccc2ccccc12`, the growth is 64.9% (inactive).

Regarding `O=c1ccc2cc3ccccc3cc2[nH]1`, the growth is 50.9% (inactive).

`O=C(Nc1ccc(Oc2ccc(F)cc2)c(Cl)c1)c1cccnc1`: the growth was 91.5% (inactive).

With `CCCCCCCCCc1cc(CN2CCCCC2)c(O)c(CN2CCCCC2)c1`, the growth is 72.7% (inactive).

Turning to `CC/C(Cc1ccccc1)=C(\c1ccc(OCCN2CCCC2)cc1)c1ccc(OC(C)=O)cc1`, the growth was 85.5% (inactive).

`C=C1CC[C@@H]2[C@](C)(COC(C)=O)[C@H](OC(C)=O)CC[C@@]2(C)[C@@H]1CC(Nc1ccc(S(=O)(=O)Nc2nc(C)cc(C)n2)cc1)C1=CCOC1=O` (some centres undefined): the growth was 99.8% (inactive).

Regarding `COc1ccc2c(c1)C(=O)/C(=C/c1cccc(OCC(=O)Nc3nc4c(s3)CCCC4)c1)O2`, the growth was -16.2% (active).

In the case of `O=C([C@@H](COCc1ccccc1)N1C(=O)[C@@H](N2C(=O)OC[C@@H]2c2ccccc2)[C@H]1/C=C/c1ccccc1)N1CCC(CCN2CCCCC2)CC1`, the growth is 90.8% (inactive).

With `O=c1[nH]c(-c2ccccn2)nc2sc3c(c12)CCCCC3`, the growth was 81.7% (inactive).

As for `NC1=CC(=O)C(=O)c2ccccc21`, the growth was 99.5% (inactive).

On to `CN1CCOCCOCCOc2ccccc2NC(=O)c2nc(cnc2N)-c2ccc(cc2)S1(=O)=O`, for which the growth is 66.4% (inactive).

Regarding `COc1ccc(S(=O)(=O)NCCCNc2nccc(-c3c(-c4cccc(N)c4)nc4sccn34)n2)cc1`, the growth is 93.9% (inactive).

As to `COc1ccccc1N1CCN(CCn2c(=O)c3c(c4ccccc4n3C)n(C)c2=O)CC1`, the growth is 98.5% (inactive).

Regarding `COc1cnc2c(c1)C(=O)c1c-2n(CCCBr)c(=O)c2cc([N+](=O)[O-])ccc12`, the growth was 36.9% (inactive).

In the case of `O=C(C[C@@H](C(=O)NCc1cccc(C(F)(F)F)c1)N1C(=O)[C@@H](N2C(=O)OC[C@@H]2c2ccccc2)[C@H]1/C=C/c1ccccc1)NC1CCN(Cc2ccccc2)CC1`, the growth was 73.3% (inactive).

In the case of `CCCCCCNC(=O)Oc1ccc(/C(=C(\C)c2ccccc2)c2ccc(OCCN(CC)CC)cc2)cc1`, the growth was 36.4% (inactive).

`CC#CC#Cc1cccc(=O)o1`: the growth was 70.9% (inactive).

As to `CCCCCCCCCCCCNC(=O)[C@H]1CSC(c2ccc(OC)c(F)c2)N1` (some centres undefined), the growth was -49.6% (active).

`O=C(CN1CCN(c2cc3c(cc2F)c(=O)c(C(=O)N/N=C/c2ccccc2)cn3C2CC2)CC1)N/N=C\c1ccccc1`: the growth was 84.8% (inactive).

As for `CNc1nc(C)c(-c2nc(Nc3cccc(S(N)(=O)=O)c3)ncc2F)s1`, the growth was 3.64% (active).

Regarding `CC1=CC(=O)CC(C)(C)[C@@]1(O)/C=C/[C@@H](C)O`, the growth was 105% (inactive).

Regarding `CC(=O)Nc1ccc2c(c1)c(NC(C)=O)nn2C(=O)Nc1ccc(Cc2ccccc2)cc1`, the growth was 56.9% (inactive).

Take `Cn1c2ccccc2c2c3c(c4c5ccccc5[nH]c4c21)C(=O)N(N)C3=O`: the growth was 79.5% (inactive).

Turning to `COc1cc(OC)c(/C=C/C(=O)c2c(OC)cc(OC)cc2OC)c(OC)c1`, the growth was 52.6% (inactive).

For the molecule `CCCCCCCCCCCCCCCCCCNC(=O)[C@H]1CSC(c2ccc(OC)c(F)c2)N1` (some centres undefined), the growth is 32.6% (inactive).

On to `O=C1c2cc3c(cc2-c2c1c1cc(Cl)c(Cl)cc1c(=O)n2C[C@H](O)CO)OCO3`, for which the growth is 33% (inactive).

On to `COc1cc2nc3cc([N+](=O)[O-])ccc3c(NCCCNCC(C)(C)O)c2cc1OC`, for which the growth was -18.6% (active).

Consider `CC(C)C1=C[C@@]23CC[C@@H]4[C@](C)(CCC[C@@]4(C)C(=O)OCC#CCN4CCCC4)[C@H]2C[C@@H]1[C@H]1C(=O)OC(=O)[C@H]13`, for which the growth is 99.2% (inactive).

On to `CN(C)c1ccc(/C=C(\C#N)c2nc3ccccc3s2)cc1`, for which the growth is 104% (inactive).

For the molecule `COc1ccc(Cl)cc1Nc1nc(C(F)(F)F)ccc1C(=O)N/N=C/c1cccnc1`, the growth was 59.6% (inactive).

Consider `CC(=O)C1=C(O)C=C2Oc3c(C(=O)/C=C/c4ccccc4)c(O)c(C)c(O)c3[C@]2(C)C1=O`, for which the growth was 50% (inactive).

Take `Cn1c(=O)c2c(ncn2CC[N+](C)(C)C)n(C)c1=O`: the growth is 110% (inactive).

With `OC(c1cc(-c2ccccc2)nc2ccc(Cl)cc12)C1CCCCN1` (centres undefined), the growth is 61.6% (inactive).

The next assay deals with NCI/ADR-RES ovarian. The assay is described as above. The note with it: 10 µM unless noted.
For `CC[n+]1ccc2c(c1)C(=O)c1nccc3c1c-2nc1ccccc13`, the growth was 75.1% (inactive).

Regarding `O=C1c2cc3c(cc2-c2c1c1cc(F)c(F)cc1c(=O)n2C[C@H](O)CO)OCO3`, the growth was -17% (active).

Consider `Cn1c2ccccc2c2c3c(c4c5ccccc5n(CCCCCC#N)c4c21)C(=O)N(O)C3=O`, for which the growth is 12.2% (inactive).

For the molecule `CCCCCCCCCc1cc(CN2CCCCC2)c(O)c(CN2CCCCC2)c1`, the growth was 58.3% (inactive).

As to `CC/C(Cc1ccccc1)=C(\c1ccc(OCCN2CCCC2)cc1)c1ccc(OC(C)=O)cc1`, the growth is 75.5% (inactive).

For the molecule `C=C1CC[C@@H]2[C@](C)(COC(C)=O)[C@H](OC(C)=O)CC[C@@]2(C)[C@@H]1CC(Nc1ccc(S(=O)(=O)Nc2nc(C)cc(C)n2)cc1)C1=CCOC1=O` (some centres undefined), the growth is 66.6% (inactive).

Take `COc1ccc2c(c1)C(=O)/C(=C/c1cccc(OCC(=O)Nc3nc4c(s3)CCCC4)c1)O2`: the growth is 10.4% (inactive).

In the case of `O=C([C@@H](COCc1ccccc1)N1C(=O)[C@@H](N2C(=O)OC[C@@H]2c2ccccc2)[C@H]1/C=C/c1ccccc1)N1CCC(CCN2CCCCC2)CC1`, the growth was 95.4% (inactive).

Consider `O=c1[nH]c(-c2ccccn2)nc2sc3c(c12)CCCCC3`, for which the growth was 15.1% (inactive).

For `NC1=CC(=O)C(=O)c2ccccc21`, the growth was 58.7% (inactive).

As to `CN1CCOCCOCCOc2ccccc2NC(=O)c2nc(cnc2N)-c2ccc(cc2)S1(=O)=O`, the growth is 43.5% (inactive).

On to `COc1ccccc1N1CCN(CCn2c(=O)c3c(c4ccccc4n3C)n(C)c2=O)CC1`, for which the growth is 100% (inactive).

For `O=C(C[C@@H](C(=O)NCc1cccc(C(F)(F)F)c1)N1C(=O)[C@@H](N2C(=O)OC[C@@H]2c2ccccc2)[C@H]1/C=C/c1ccccc1)NC1CCN(Cc2ccccc2)CC1`, the growth is 69.8% (inactive).

With `CCCCCCNC(=O)Oc1ccc(/C(=C(\C)c2ccccc2)c2ccc(OCCN(CC)CC)cc2)cc1`, the growth was 70.6% (inactive).

On to `CC#CC#Cc1cccc(=O)o1`, for which the growth is 90.1% (inactive).

Regarding `O=C(CN1CCN(c2cc3c(cc2F)c(=O)c(C(=O)N/N=C/c2ccccc2)cn3C2CC2)CC1)N/N=C\c1ccccc1`, the growth is 77.1% (inactive).

As for `Cn1c2ccccc2c2c3c(c4c5ccccc5[nH]c4c21)C(=O)N(N)C3=O`, the growth is 71.6% (inactive).

Take `CCCCCCCCCCCCCCCCCCNC(=O)[C@H]1CSC(c2ccc(OC)c(F)c2)N1` (some centres undefined): the growth was -36.8% (active).

For `O=C1c2cc3c(cc2-c2c1c1cc(Cl)c(Cl)cc1c(=O)n2C[C@H](O)CO)OCO3`, the growth was -29.4% (active).

With `COc1cc2nc3cc([N+](=O)[O-])ccc3c(NCCCNCC(C)(C)O)c2cc1OC`, the growth is 87.6% (inactive).

Turning to `CC(C)C1=C[C@@]23CC[C@@H]4[C@](C)(CCC[C@@]4(C)C(=O)OCC#CCN4CCCC4)[C@H]2C[C@@H]1[C@H]1C(=O)OC(=O)[C@H]13`, the growth was 99.3% (inactive).

Turning to `CN(C)c1ccc(/C=C(\C#N)c2nc3ccccc3s2)cc1`, the growth was 107% (inactive).

Regarding `COc1ccc(Cl)cc1Nc1nc(C(F)(F)F)ccc1C(=O)N/N=C/c1cccnc1`, the growth was 41.8% (inactive).

For the molecule `CC(=O)C1=C(O)C=C2Oc3c(C(=O)/C=C/c4ccccc4)c(O)c(C)c(O)c3[C@]2(C)C1=O`, the growth was 16.9% (inactive).

In the case of `Cn1c(=O)c2c(ncn2CC[N+](C)(C)C)n(C)c1=O`, the growth is 102% (inactive).

In the case of `OC(c1cc(-c2ccccc2)nc2ccc(Cl)cc12)C1CCCCN1` (centres undefined), the growth is 68.5% (inactive).
